Activity calls are given as the source filed them.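 The calls were made as follows: active = growth inhibition above 50% at the single 2 µM test dose, taken to imply half-maximal potency below 2 µM; inactive = the rest.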
Test: antimalarial activity against Dd2 strain (AID 2302);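 also: 0% = DMSO untreated growth and 100% = chloroquine plus artemisinin killed control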
Conditions: P. falciparum Dd2 in RBCs, LDH growth readout, 72 h; at 2 µM; stronger effect = higher value

SMILES	growth inhibition
CC(=O)Nc1ccc(C(=O)Nc2cccc(-c3csc(-c4nc5ccccc5[nH]4)c3)c2)cn1	97% (active)
c1nc2nc3c(c(Nc4ccc5c(c4)CCC5)n2n1)CCC3	70% (active)
Cc1cc(N)c2cc(NC(=O)c3cc(C(F)(F)F)cc(C(F)(F)F)c3)ccc2n1	99% (active)
Oc1cc2c(cc1CN1CCN(Cc3ccccc3F)CC1)CCC2	94% (active)
COc1ccc(Cc2c(C)nc3nc(N)nc(N)c3c2C)cc1	2% (inactive)
COCCn1c(-c2nc(-c3ccc(F)cc3)cnc2N)nc2ccccc21	98% (active)
Cc1[nH]c(C)c(-c2ccc(OCCOc3ccc(C(F)(F)F)cn3)cc2)c(=O)c1Br	97% (active)
COc1cccc(OC)c1C(=O)Nc1cccc(-c2nn3ccccc3c2-c2ccnc(Nc3cccc(F)c3)n2)c1	38% (inactive)
Cc1cnc2ccc(NS(=O)(=O)c3ccc4c(Cl)cccc4c3)cc2c1N1CCNCC1	3% (inactive)
Cc1c(S(=O)(=O)Nc2cccc(CCN3CCCCC3CCN3CCCC3)c2)sc2ccc(Cl)cc12 (centres undefined)	10% (inactive)
COc1cccc(Cc2c(C)nc3nc(N)nc(N)c3c2C)c1	1% (inactive)
COc1ccc(-c2cccc(NC(=O)c3cccc(Cl)c3)c2)cc1CN(C)CCN(C)C	73% (active)
O=C(/C=C/c1ccc(Cl)c(Cl)c1)NCCCCCN1CCC(CCNC(=O)C2(c3ccc(Cl)cc3)CC2)CC1	16% (inactive)
O=C(C=Cc1ccc(Cl)c(Cl)c1)NCCCCCN1CCC(CCCNC(=O)[C@@H]2C[C@H]2c2ccccc2)CC1	12% (inactive)
N#Cc1cccc(C(=O)Nc2cccc(-c3ccc(CN4CCCC4)cc3)c2)c1	42% (inactive)
CN1CCN(c2nsc3ccc(-c4ccc(NC(=O)Nc5cc(C(F)(F)F)ccc5F)cc4)cc23)CC1	64% (active)
NC(=O)c1ccsc1NC(=O)CNC(c1ccc(F)cc1)c1cccs1 (centres undefined)	71% (active)
CC(C)Nc1nc(NCCc2cnc[nH]2)nc(Nc2ccc(Oc3ccccc3)cc2)n1	9% (inactive)
c1ccc(-c2cc(NCCCCNc3cc(-c4ccccc4)nc4ccccc34)c3ccccc3n2)cc1	97% (active)
CCOC(=O)c1c(C)n(-c2ccccc2)c2ccc(O)cc12	87% (active)

SMILES	growth inhibition
CC(C)Nc1nc(NCCc2cnc[nH]2)nc(NCc2cccc3ccccc23)n1	0% (inactive)
CCc1cn2c3c(cc(C(=O)N[C@@H](Cc4ccccc4)[C@H](O)CNC4CC4)cc13)N(CC)S(=O)(=O)CC2	99% (active)
Fc1ccc2nc(-c3ccc(-c4ccc(CNCCc5cccnc5)cc4)s3)[nH]c2c1	99% (active)
COc1cc(Cc2cnc(N)nc2N)cc(OC)c1OCCCCC(=O)O	-1% (inactive)
O=C(N[C@H]1CCN(Cc2ccc(OC3CCN(Cc4ccccc4)CC3)c(Br)c2)C1)c1ccc(Cl)c(Cl)c1	30% (inactive)
O=C(NCC1CCN(C/C=C/c2ccccc2)CC1)Nc1ccc(Oc2ccccc2)cc1	11% (inactive)
COc1cccc2cc(C(=O)N[C@@H](CC(C)C)C(=O)N[C@H](/C=N/N(C)C(=O)OC(C)(C)C)CC(=O)OC(C)(C)C)oc12	67% (active)
CN1CCC(c2cc3c(cc2Br)CCN3C(=O)Nc2ccc(-c3ccncc3)c(Cl)c2)CC1	-1% (inactive)
Cc1[nH]nc2cc(Nc3ccnc(Nc4ccc(CN5CCOCC5)cc4)n3)ccc12	5% (inactive)
CCC(C)NC(=O)CN1CN(c2ccccc2)C2(CCN(C(=O)c3ccc(C(C)(C)C)cc3)CC2)C1=O (centres undefined)	100% (active)
c1ccc(-c2nc(Nc3nc4ccccc4[nH]3)[nH]c2-c2ccccc2)cc1	61% (active)
Cc1ccc2c(c1[N+](=O)[O-])N=NCC2Oc1ccccc1 (centres undefined)	19% (inactive)
COc1ccc(-c2cnc3[nH]cc(-c4ccc(C(=O)O)cc4)c3c2)cn1	99% (active)
c1ccc(CCNCc2ccc(-c3cccc(-c4nc5ccccc5[nH]4)c3)cc2)nc1	87% (active)
O=C(Nc1ccc(-c2cccc(-c3nc4ccccc4[nH]3)c2)cc1)Nc1ccsc1	90% (active)
COc1ccc2ncc(C#N)c(CCN3C[C@H](CNCc4ccccc4)[C@H](O)C3)c2n1	24% (inactive)
Oc1ccc2c(CNCCc3ccccc3)c(O)ccc2c1CNCCc1ccccc1	100% (active)
NC1=NC(c2ccccc2)N(OCc2ccccc2)C(N)=N1 (centres undefined)	21% (inactive)
O=C(Nc1ccc2c(c1)CCN2C1CCN(Cc2ccc(F)cc2Cl)C1)c1ccco1 (centres undefined)	96% (active)
